Screening data as filed in PubChem BioAssay.
p53 reactivator: mutant p53 re-activation in reporter cells | H1299 p53-A138V BP100-luciferase reporter, luminescence, 24 h | Potency, µM (highest dose often 92.2 µM), hits mostly activators | hit rate 0.063% among 320,000; active = well fitted activation curve with a large enough effect; inconclusive = small, poorly fitted or top-dose-only effect; inactive = no such curve, though single readings can be large or run the other way; note: nearly all actives have a fitted effect of over 45% in size
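H1299 (p53-null), stable ts p53-A138V + BP100-Luc; 1000 cells/well, Opti-MEM/10% FBS; cpd 4 pt, 1:5; 24 h, 37 deg C, 5% CO2; detection reagent 10 min RT; luminescence.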
TRPV1 potentiator: enhances activation of the human vanilloid receptor TRPV1 | Q8NER1 | TRPV1-expressing cells, Fluo-8 calcium influx, capsaicin EC20 potentiation | potentiation, % at 8.33 µM | hit rate 0.02% among 320,000 | AID 540277; in the data active = potentiation above about 80%; inconclusive = between about 30% and that limit
Target sequence (Q8NER1 whole entry, looked up): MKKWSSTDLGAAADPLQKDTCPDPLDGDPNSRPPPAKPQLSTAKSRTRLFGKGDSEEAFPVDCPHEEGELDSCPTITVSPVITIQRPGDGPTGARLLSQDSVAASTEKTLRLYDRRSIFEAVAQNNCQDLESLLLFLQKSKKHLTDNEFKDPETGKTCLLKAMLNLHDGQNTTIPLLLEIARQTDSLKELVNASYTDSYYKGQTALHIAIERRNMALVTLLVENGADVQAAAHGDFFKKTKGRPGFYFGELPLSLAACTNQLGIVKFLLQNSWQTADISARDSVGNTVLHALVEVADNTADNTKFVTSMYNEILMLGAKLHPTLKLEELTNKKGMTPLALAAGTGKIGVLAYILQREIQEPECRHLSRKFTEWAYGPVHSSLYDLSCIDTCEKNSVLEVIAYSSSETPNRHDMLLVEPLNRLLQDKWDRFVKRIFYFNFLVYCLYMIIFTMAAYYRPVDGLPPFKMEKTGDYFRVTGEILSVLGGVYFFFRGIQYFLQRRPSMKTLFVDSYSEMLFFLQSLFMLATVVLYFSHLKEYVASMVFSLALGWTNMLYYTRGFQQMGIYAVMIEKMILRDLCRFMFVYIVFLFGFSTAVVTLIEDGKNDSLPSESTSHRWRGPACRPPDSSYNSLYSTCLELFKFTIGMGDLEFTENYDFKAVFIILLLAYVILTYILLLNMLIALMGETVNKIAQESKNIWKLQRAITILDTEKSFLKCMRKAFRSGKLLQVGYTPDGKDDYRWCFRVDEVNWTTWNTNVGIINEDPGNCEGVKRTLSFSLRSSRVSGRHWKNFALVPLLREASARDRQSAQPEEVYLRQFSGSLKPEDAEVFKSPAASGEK
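Cells expressing TRPV1 were dye-loaded with Fluo-8 and read kinetically: 10 s baseline, 3 min after compound (agonist portion), then 2 min after EC20 capsaicin (allosteric enhancer portion). Calcium-bound dye fluorescence at 480/520 nm.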
ClpP mod: qHTS Assay for Activators of ClpP. ATP-dependent Clp protease proteolytic subunit (Bacillus subtilis (strain 168)), P80244. purified B. subtilis ClpP, FRET peptide cleavage, 20 min. Potency, µM (titrated, usually from 57.5 µM). hit rate 1.9% among 340,000. AID 651965, 2013; active = well fitted falling curve with a large enough effect; inconclusive = small, poorly fitted or top-dose-only effect; inactive = no such curve, though single readings can be large or run the other way; note: the source files actives as falling curves though it sought activators and does not explain the sign; nearly all actives have a fitted effect of over 65% in size
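Purified B. subtilis ClpP, 10 microg/mL final in Tris/HCl pH8 with KCl, BSA, glycerol and Tween-20, cleaved an Abz/nitrotyrosine-quenched decapeptide. Fluorescence (ex 320, em 430) was read at 0 and 20 min at room temperature. Delta was normalized to 5.8 microM ADEP and DMSO/no-enzyme controls.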
KCNH2 3.1 block: blocks the human KCNH2 3.1 channel isoform; U2OS KCNH2 3.1, thallium flux FluxOr; stronger effect = lower value; activity change, % (tested at about 1.8 µM); hit rate 0.95% among 340,000; AID 720553;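 active = maximum activity change below -70%; inconclusive = maximum activity change from -70% to -50%; inactive = maximum activity change above -50%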;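 note: thallium influx rate constant from kinetic fluorescence after stimulation buffer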
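Kinetic fluorescence (2 min after stimulation buffer) measures Tl+ influx through KCNH2 3.1 expressed by viral transduction in U2OS cells; the rate constant is normalized against DMSO controls serving as positive and negative references.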
TRPV1 agonist: activates the human vanilloid receptor TRPV1. AID 540275. Q8NER1. activation, % at 8.33 µM. hit rate 0.19% among 320,000. TRPV1-expressing cells, Fluo-8 calcium influx, agonist mode; in the data active = activation above about 80%; inconclusive = between about 30% and that limit
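Fluo-8 calcium influx in TRPV1-expressing cells, kinetic read (ex 480/em 520 nm). Compound added and read 3 min for agonist activity, followed by capsaicin at EC20 final and 2 min further read for enhancement.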
hERG WT inh: blocks the wildtype human KCNH2 potassium channel | Q12809 | U2OS, BacMam KCNH2, thallium flux FluxOr; stronger effect = lower value | hit rate 0.37% among 340,000 | activity change, % at 1.84 µM;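 active = maximum activity change below -70%; inconclusive = maximum activity change between -70% and -50%; inactive = maximum activity change above -50%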
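U2OS cells transduced with wild-type KCNH2 virus are loaded with FluxOr dye for 45 min, and thallium flux is measured in kinetic reads before and after stimulation buffer. Rate constants are normalized to DMSO controls.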
Hits are given with their value; 0 = inactive; ? = inconclusive; - = not tested or not shown. Hits are enriched below; roughly 2.6% of the tested compounds scored in any of these assays.

SMILES	p53 reactivator	TRPV1 potentiator	ClpP mod	KCNH2 3.1 block	TRPV1 agonist	hERG WT inh
CC1(C)CC(=O)C2=C(C1)c1c(ccc3ccccc13)NC2c1ccc(Br)o1 (configuration not stated)	0	0	13µM	0	0	0
CCOc1ccccc1CN1CCNC(=O)C1CC(=O)NCCC1=CCCCC1 (configuration not stated)	0	0	0	-109	0	0
CCC1CN(C(=O)Nc2cc(Cl)c(OC)cc2OC)c2ccccc2O1 (configuration not stated)	-	-	0	-	-	-
O=C(Cc1ccccc1)NCC(=O)OCC(=O)c1ccc2ccccc2c1	-	-	28.2µM	-	-	-
O=C(NCCCN1CCCC1)c1ccc(CSCc2cccc(Cl)c2)o1	0	0	0	0	0	0
Cc1nnc(NC(=O)c2oc3ccccc3c2C)s1	?	0	0	0	0	0
O=C(Nc1ccc2c(c1)N(C1CCCC1)C(=O)c1ccccc1S2)c1ccccc1	-	-	0	-	-	-
COC(=O)c1cccc(S(=O)(=O)N(Cc2ccco2)Cc2cc3cc(OC)c(OC)cc3[nH]c2=O)c1	0	0	28.2µM	0	0	0
COc1ccccc1C(=O)Nc1ccc(-c2cc(C(F)(F)F)nn2-c2ccccc2)cc1	-	-	22.4µM	-	-	-
C=Cc1ccc(Cn2c(=O)n(-c3cccc(Cl)c3)c(=O)c3c4c(sc32)CN(C(C)=O)CC4)cc1	-	-	0	-	-	-
Cc1cc(C)nc(Nc2nc(C)c3cc4c(cc3n2)OCO4)n1	0	0	16µM	0	0	0
Cc1cc(-c2ccccc2)n2nc(-c3cccc(Br)c3)cc2n1	-	-	0	-	-	-
N#CC(C#N)=Cc1cn(-c2ncc(C(F)(F)F)cc2Cl)c2ccccc12	0	0	16µM	0	0	0
Clc1ccc(-c2nnc(-c3ccco3)o2)cc1	?	0	0	0	0	0
C=CCn1c(SCc2c(Cl)cccc2Cl)nnc1-c1cccnc1	0	0	0	-120	0	0
CCc1cccc(C)c1NC(=O)c1cnn(-c2ccc(F)cc2)c1-n1cccc1	-	-	0	-	-	-
COC(=O)c1cc(NC(=O)c2cc(C)oc2C)cc(C(=O)OC)c1	0	0	0	0	0	-193.1
COc1cc(CN2CCNC(=O)C2CC(=O)N(C)CCCN2CCOCC2)cc(OC)c1 (configuration not stated)	0	0	0	0	0	0
CC(C)Cn1c(N2CCN(CC(=O)Nc3ccc(Cl)cc3)CC2)nc2ccccc21	0	0	-	-74.5	0	0
COc1ccc(-c2ccc3c(N)c(C(=O)NCc4ccc(C)cc4)sc3n2)cc1	-	-	11µM	-	-	-
CN(CC(=O)Nc1cccc(F)c1)C(=O)C1CCN(C(=O)c2ccc(Cl)cc2)CC1	?	0	0	0	0	0
COc1ccc(OC(=O)c2cc(-c3ccc4c(c3)OCCO4)on2)cc1	-	-	0	-	-	-
CCc1ccc(NC(=O)C2CCCN(S(=O)(=O)c3cccc4cccnc34)C2)cc1 (configuration not stated)	-	-	0	-	-	-
N#Cc1c(N)nc(SCC(=O)NC2CCCCC2)c(C#N)c1-c1ccc(Cl)cc1	0	0	28.2µM	0	0	0
CC(=O)N1CCc2c(sc3c2c(=O)n(CCc2ccccc2)c(=O)n3Cc2ccc(F)cc2)C1	-	-	0	-	-	-
SMILES	p53 reactivator	TRPV1 potentiator	ClpP mod	KCNH2 3.1 block	TRPV1 agonist	hERG WT inh
CNC(=O)c1cc2ccc(OC)cc2oc1=O	0	0	0	-	0	0
Cc1ccc(C)c(NC(=S)Nc2cccnc2)c1	0	0	25µM	0	0	0
COCc1cc(O)c(O)c(O)c1-c1c(COC)cc(O)c(O)c1O	-	-	0	-	-	-
CN1C(=O)c2ccccc2N(C)C1c1ccccc1Cl (configuration not stated)	0	0	0	0	0	0
O=[N+]([O-])c1cc(S(=O)(=O)C(F)(F)F)ccc1Sc1nc2ccccc2[nH]1	0	0	25µM	0	?	0
COc1cc(N(C)C)c(OC)cc1C=O	-	-	0	-	-	-
C=CCc1cccc(CNc2cnc3ccccc3c2)c1O	0	?	0	0	0	0
COC(=O)CSc1nc(-c2cccs2)ccc1C#N	?	0	6.31µM	0	0	0
c1ccc(N2CCN(c3ccccc3)C2c2cccs2)cc1	?	?	0	0	0	-132
COc1cccc2sc(Nc3nc4ccc(NC(C)=O)cc4s3)nc12	?	0	1.1µM	0	0	0
CC1(C)CC(N2CCOCC2)=CC(=S)N1	-	-	0	-	-	-
COc1ccc(C(=O)NCCSc2c[nH]c3ccccc23)cc1OC	-	-	0	-	-	-
CCOC(=O)[C@]12CCCC=C1N(Cc1ccc(Cl)cc1Cl)C(=O)[C@H](CC(=O)N1CCN(C(=O)c3ccco3)CC1)C2	-	-	0	-	-	-
Cc1ccc(-c2cc3nn(-c4ccccc4)c(N)c3c(=O)o2)cc1	0	0	32µM	0	0	0
COc1ccccc1CNC(=O)c1ccc(N2Cc3cccc(OC)c3Oc3ncccc32)s1	-	-	0	-	-	-
COc1cc(C(=O)N2CCN(S(=O)(=O)c3ccc(C)cc3)CC2)ccc1OCC(=O)N1CCOCC1	-	-	0	0	-	0
COc1ccc(NC(=O)CN2C(=O)NC3(CCCc4ccccc43)C2=O)c(OC)c1 (configuration not stated)	0	-	15.8µM	0	-	0
COc1ccc(-c2nn(-c3ccccc3)cc2C(=O)O)cc1OC	0	0	25.1µM	0	0	0
CCN(C(=O)CSc1nc(-c2ccccc2)c(-c2ccccc2)[nH]1)C1CCS(=O)(=O)C1 (configuration not stated)	0	0	25µM	0	0	0
